Our source for the outcome and AC50 values is PubChem BioAssay (EPA / NIEHS).

Read-out in assay [1]: Interleukin-8 (IL8), CXCL8 (gene 3576)
Kind of assay: BSK_CASM3C_IL8: BioMAP Diversity Plus: CASM3C Assay for Interleukin-8 (IL8) Biomarker Activity (AID 2283042).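 Further: IL-8 protein level quantified by ELISA.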 To be noted: primary human coronary artery smooth muscle cells; actives raise or lower the signal.

Read-out in assay [2]: Human Leukocyte Antigen - DR isotype (HLADR), HLA-DRA (gene 3122)
Description: BSK_CASM3C_HLADR: BioMAP Diversity Plus: CASM3C Assay for Human Leukocyte Antigen - DR isotype (HLADR) Biomarker Activity (AID 2283043).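 Further: cell-surface HLA-DR protein level quantified by ELISA.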 To be noted: primary human coronary artery smooth muscle cells; actives raise or lower the signal.

Read-out in assay [3]: Macrophage colony-stimulating factor (MCSF), CSF1 (gene 1435)
Description: BSK_CASM3C_MCSF: BioMAP Diversity Plus: CASM3C Assay for Macrophage colony-stimulating factor (MCSF) Biomarker Activity (AID 2283044).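 Further: M-CSF protein amount quantified by ELISA after 24 h exposure.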 Particulars: primary human coronary artery smooth muscle cells; actives raise or lower the signal.

Read-out in assay [4]: Low-density lipoprotein receptor (LDLR), LDLR (gene 3949)
Description: BSK_CASM3C_LDLR: BioMAP Diversity Plus: CASM3C Assay for Low-density lipoprotein receptor (LDLR) Biomarker Activity (AID 2283045).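 Further: LDLR protein level on the cell surface quantified by ELISA.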 Particulars: primary human coronary artery smooth muscle cells; actives raise or lower the signal.

Read-out in assay [5]: Monocyte Chemoattractant Protein-1 (MCP1), CCL2 (gene 6347)
Kind of assay: BSK_CASM3C_MCP1: BioMAP Diversity Plus: CASM3C Assay for Monocyte Chemoattractant Protein-1 (MCP1) Biomarker Activity (AID 2283046).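 Further: MCP-1 level quantified by ELISA 24 h after dosing.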 To be noted: primary human coronary artery smooth muscle cells; actives raise or lower the signal.

Assay [6] can be described thus: BSK_CASM3C_Proliferation: Cell Proliferation Assessment in the BioMAP Diversity Plus: CASM3C Assay (AID 2283047).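 Further: sulforhodamine B total protein stain as relative cell number at 560 nm; sub-confluent cells exposed 48 h before staining; fitted both ways against DMSO so gain or loss of cell number.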 To be noted: primary human coronary artery smooth muscle cells.
Read-out in assay [7]: Monokine induced gamma interferon (MIG), CXCL9 (gene 4283)
Description: BSK_CASM3C_MIG: BioMAP Diversity Plus: CASM3C Assay for Monokine induced gamma interferon (MIG) Biomarker Activity (AID 2283048).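 Further: MIG protein level measured by ELISA.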 To be noted: primary human coronary artery smooth muscle cells; actives raise or lower the signal.

Read-out in assay [8]: serum amyloid A (SAA), SAA1 (gene 6288)
Description: BSK_CASM3C_SAA: BioMAP Diversity Plus: CASM3C Assay for serum amyloid A (SAA) Biomarker Activity (AID 2283049).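 Further: SAA protein level quantified by ELISA.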 Particulars: primary human coronary artery smooth muscle cells; actives raise or lower the signal.

Assay [9] can be described thus: BSK_CASM3C_SRB: Viability Assessment in the BioMAP Diversity Plus: CASM3C Assay (AID 2283050).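 Further: total protein by SRB staining as cytotoxicity measure in parallel cultures; cells exposed to compound for 24 h.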 Particulars: primary human coronary artery smooth muscle cells.
Read-out in assay [10]: Thrombomodulin, THBD (gene 7056)
Description: BSK_CASM3C_Thrombomodulin: BioMAP Diversity Plus: CASM3C Assay for Thrombomodulin Biomarker Activity (AID 2283051).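 Further: thrombomodulin protein level measured by ELISA 24 h after dosing.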 To be noted: primary human coronary artery smooth muscle cells; actives raise or lower the signal.

Read-out in assay [11]: Tissue Factor, F3 (gene 2152)
Kind of assay: BSK_CASM3C_TissueFactor: BioMAP Diversity Plus: CASM3C Assay for Tissue Factor Biomarker Activity (AID 2283052).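 Further: cell surface tissue factor protein level read by ELISA.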 Particulars: primary human coronary artery smooth muscle cells; actives raise or lower the signal.

Read-out in assay [12]: Interferon-gamma inducible Protein 10 (IP10), CXCL10 (gene 3627)
Kind of assay: BSK_hDFCGF_IP10: BioMAP Diversity Plus: hDFCGF Assay for Interferon-gamma inducible Protein 10 (IP10) Biomarker Activity (AID 2283053). To be noted: primary human foreskin fibroblasts; actives raise or lower the signal. An outline of the steps:
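ELISA read-out of IP-10 (CXCL10) from primary human skin fibroblasts, 24 h after compound addition. Gain or loss of signal versus DMSO baseline, bidirectional curve fitting.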

Read-out in assay [13]: Urokinase-type plasminogen activator receptor (uPAR), PLAUR (gene 5329)
Description: BSK_CASM3C_uPAR: BioMAP Diversity Plus: CASM3C Assay for Urokinase-type plasminogen activator receptor (uPAR) Biomarker Activity (AID 2283054).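 Further: cell-surface uPAR protein level quantified by ELISA.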 To be noted: primary human coronary artery smooth muscle cells; actives raise or lower the signal.

Read-out in assay [14]: Vascular cell adhesion molecule 1 (VCAM1), VCAM1 (gene 7412)
Kind of assay: BSK_CASM3C_VCAM1: BioMAP Diversity Plus: CASM3C Assay for Vascular cell adhesion molecule 1 (VCAM1) Biomarker Activity (AID 2283055).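 Further: VCAM-1 protein level quantified by ELISA on the cells.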 To be noted: primary human coronary artery smooth muscle cells; actives raise or lower the signal.

Read-out in assay [15]: Collagen III, COL3A1 (gene 1281)
Description: BSK_hDFCGF_CollagenIII: BioMAP Diversity Plus: hDFCGF Assay for Collagen III Biomarker Activity (AID 2283056). To be noted: primary human foreskin fibroblasts; actives raise or lower the signal. An outline of the steps:
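Human foreskin primary fibroblasts were exposed to test chemicals for 24 h, after which collagen III was quantified by ELISA. Activity was fitted bidirectionally against DMSO as negative control and baseline.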

Read-out in assay [16]: Epidermal growth factor receptor (EGFR), EGFR (gene 1956)
Description: BSK_hDFCGF_EGFR: BioMAP Diversity Plus: hDFCGF Assay for Epidermal growth factor receptor (EGFR) Biomarker Activity (AID 2283057). To be noted: primary human foreskin fibroblasts; actives raise or lower the signal. An outline of the steps: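 ELISA readout of EGFR on human dermal fibroblasts (primary foreskin cells), 24 h post-dosing; bidirectional curve fit vs DMSO baseline, gain or loss of signal scored.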

Assay [17] is described as follows: BSK_hDFCGF_Proliferation: Cell Proliferation Assessment in the BioMAP Diversity Plus: hDFCGF Assay (AID 2283059).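 Further: curves fitted for both rise and fall of signal versus DMSO baseline.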 To be noted: primary human foreskin fibroblasts. An outline of the steps:
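Steps: dose primary human dermal fibroblasts (foreskin); […] fix in 10% TCA; stain with 0.1% SRB; read 560 nm; fit gain or loss of signal against DMSO.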

Read-out in assay [18]: Macrophage colony-stimulating factor (MCSF), CSF1 (gene 1435)
Description: BSK_hDFCGF_MCSF: BioMAP Diversity Plus: hDFCGF Assay for Macrophage colony-stimulating factor (MCSF) Biomarker Activity (AID 2283060). To be noted: primary human foreskin fibroblasts; actives raise or lower the signal. An outline of the steps:
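Human foreskin primary fibroblasts were treated with test chemical for 24 h, and M-CSF was then measured by ELISA. Data were fitted bidirectionally against DMSO as the negative control and activity baseline.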

Assay [19] in a line: BSK_hDFCGF_SRB: Viability Assessment in the BioMAP Diversity Plus: hDFCGF Assay (AID 2283061).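 Further: cells exposed to compound for 24 h before the read.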 To be noted: primary human foreskin fibroblasts. An outline of the steps:
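Human foreskin primary fibroblasts were treated with compound and assessed 24 h after dosing. Total protein was measured by sulforhodamine B staining (0.1% SRB after 10% TCA fixation, 560 nm read) as a cytotoxicity marker, with bidirectional fitting against DMSO baseline.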

Active and inactive are the calls of the source. How the source made its calls: active means hit-call score of the fitted dose curve at least 0.9, where 1 is the maximum; inactive means score below 0.9.

Turning to `CC(C)(C)c1cccc(C(C)(C)C)c1O`, the outcome in assay [1], in assay [2], in assay [3], in [4], in assay [5] and in assay [6] was inactive. Also, the result in assay [7], in assay [8], in [9], in assay [10], in assay [13] and in assay [14] was inactive. For the same compound, the outcome in assay [16] was inactive. Further, the AC50 (commonly the midpoint of the concentration-response curve, whichever way the signal moves) is 20 µM (active) in assay [11]; 37.8 µM (active) in assay [12]; 35.9 µM (active) in assay [15]; 35 µM (active) in assay [17]; 31 µM (active) in [18].

On to `N#C[C@@H]1CC(F)(F)CN1C(=O)CNC1CC2CCC(C1)N2c1ncccn1` (some centres undefined), for which the outcome in assay [1], in assay [2], in assay [3], in assay [4], in assay [5] and in assay [6] was inactive. Besides, the outcome in [7], in [8], in [9], in assay [10], in assay [11] and in [12] was inactive. Moreover, the result in assay [13], in assay [14], in assay [15], in [16], in assay [17] and in assay [18] was inactive.

Take `CCCCCCCC(=O)O`: the outcome in assay [1], in assay [2], in assay [3], in [4], in assay [5] and in assay [6] was inactive. The result in assay [7], in [8], in assay [9], in assay [10], in assay [11] and in assay [12] was inactive. In addition, the result in [13], in assay [14], in assay [15], in [16], in [17] and in [18] was inactive.

In the case of `Oc1cccc(O)c1`, the outcome in assay [1], in assay [2], in assay [3], in assay [4], in assay [5] and in [6] was inactive. The result in assay [7], in [8], in assay [9], in assay [10], in [11] and in assay [12] was inactive. For the same compound, the result in assay [13], in assay [14], in assay [15], in assay [16], in [17] and in assay [18] was inactive.

On to `CCc1ccc(CCOc2ccc(CC3SC(=O)NC3=O)cc2)nc1` (centres undefined), for which the result in assay [1], in assay [2], in [3], in assay [4], in assay [5] and in assay [6] was inactive. The result in assay [7], in [8], in assay [9], in assay [10], in assay [11] and in assay [12] was inactive. Besides, the outcome in [13], in [14], in [15], in assay [16], in assay [17] and in assay [18] was inactive.

For the compound `CC1=C(/C=C/C(C)=C/C=C/C(C)=C/C(=O)O)C(C)(C)CCC1`, the outcome in assay [1], in assay [3], in [4], in assay [5], in [7] and in [8] was inactive. Besides, the outcome in assay [11], in assay [13] and in assay [16] was inactive. The AC50 in assay [2] is 26.3 µM (active); in assay [6], 20 µM (active); in [10], 8.15 µM (active); in assay [12], 30.2 µM (active); in [14], 20 µM (active); in assay [15], 15 µM (active). Besides, the AC50 is 7.76 µM (active) in assay [17] and 25.2 µM (active) in assay [18].

`CCCCOCCO`: the result in assay [1], in assay [2], in [3], in assay [4], in assay [5] and in assay [6] was inactive. Moreover, the outcome in assay [7], in [8], in assay [9], in assay [10], in [11] and in assay [12] was inactive. Moreover, the outcome in assay [13], in assay [14], in assay [15], in assay [16], in [17] and in assay [18] was inactive.

Turning to `CCCCCCCCCCCCCC[N+](C)(C)C`, the AC50 in [1] is 10.8 µM (active); in assay [2], 5.99 µM (active); in assay [3], 4.57 µM (active); in assay [4], 8.07 µM (active); in assay [5] it was 5.83 µM (active); in assay [6], 5.31 µM (active). In addition, the AC50 in assay [7] is 11.8 µM (active); in assay [8], 2.89 µM (active); in [9], 5.35 µM (active); in assay [10], 5.06 µM (active); in [11], 5.36 µM (active); in assay [12], 5.92 µM (active). For the same compound, the AC50 in [13] was 5.05 µM (active); in assay [14], 9.9 µM (active); in assay [15] it was 1.59 µM (active); in assay [16], 4.98 µM (active); in assay [17], 1.05 µM (active); in assay [18], 2.81 µM (active). In addition, the AC50 in assay [19] is 5.22 µM (active).

With `CN1CCN(c2ccccc2/C=C2\SCCN(c3ccc(Cl)c(Cl)c3)C2=O)CC1`, the outcome in assay [1], in assay [2], in [3], in [5], in assay [7] and in [8] was inactive. In addition, the outcome in assay [10], in assay [11], in [13], in assay [14] and in assay [16] was inactive. The half-maximal activity concentration (AC50) in [4] was 2.95 µM (active); in assay [6], 20 µM (active); in assay [9] it was 20 µM (active); in assay [12], 30.7 µM (active); in [15], 13.7 µM (active); in assay [17], 5.54 µM (active). In addition, the AC50 in [18] was 23.5 µM (active); in assay [19] it was 28.3 µM (active).

Regarding `CN1CCC[C@H]1c1cccnc1`, the outcome in [1], in assay [2], in assay [3], in assay [4], in [5] and in [6] was inactive. Also, the result in [7], in [8], in [9], in assay [10], in assay [11] and in [12] was inactive. The result in assay [13], in assay [14], in assay [15], in assay [16], in assay [17] and in [18] was inactive. The result in [19] was inactive.

In the case of `COCC(C)OCC(C)O` (centres undefined), the result in assay [1], in assay [2], in [3], in [4], in assay [5] and in [6] was inactive. Moreover, the outcome in assay [7], in assay [8], in [9], in [10], in assay [11] and in [12] was inactive. The outcome in assay [13], in assay [14], in assay [15], in [16], in assay [17] and in assay [18] was inactive. For the same compound, the outcome in assay [19] was inactive.

As to `NC(=O)N1C(=O)C(C(=O)c2cc(Cl)cs2)c2cc(F)c(Cl)cc21` (centres undefined), the outcome in assay [1], in assay [3], in assay [4], in assay [7], in assay [8] and in [10] was inactive. Moreover, the result in assay [11] and in assay [16] was inactive. Further, the AC50 is 14.1 µM (active) in [2]; 7.46 µM (active) in [5]; 27.4 µM (active) in assay [6]; 23.8 µM (active) in [9]; 5.92 µM (active) in assay [12]; 27.3 µM (active) in assay [13]. In addition, the AC50 in assay [14] was 5.41 µM (active); in [15] it was 4.54 µM (active); in assay [17], 1.54 µM (active); in assay [18] it was 2.1 µM (active).
